This note sets out measurements from PubChem BioAssay (NCATS).

Results filed as inconclusive are left out. Active and inactive are the calls of the source. Unless noted, calls come from the whole dose curve; as a rule, active = well fitted curve in the direction sought with a large enough effect; inconclusive = small, poorly fitted or top-dose-only effect, or another doubt; inactive = no such curve, though single readings can be large; an effect the other way counts as inactive or inconclusive.

Experiment [1] can be described thus: Cell Viability - H-4-II-E (AID 543).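 Note: cells exposed to compound for 40 hours; % is set by controls: 0 for no effect and ±100 for the full control effect; nearly all actives have a fitted effect of over 35% in size.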 In outline: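 Rat hepatoma H-4-II-E cells, 1500 per well, treated 40 h at 37 °C in complete medium. Cellular ATP read by CellTiter-Glo luminescence; AC50 from Hill fits of concentration-response.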
Experiment [2] is described as follows: Cell Viability - SH-SY5Y (AID 544).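 Note: cells exposed to compound for 40 hours; nearly all actives have a fitted effect of over 55% in size.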 The note with it: SH-SY5Y neuroblastoma cell viability; viability change, negative = cytotoxic: at 92.2 µM (top of the series). The essentials: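 SH-SY5Y human neuroblastoma cells (1500/well) incubated 5 h, then compound-treated 40 h at 37 °C in complete medium. Viability read as intracellular ATP by CellTiter-Glo luminescence after 20 min; AC50 from Hill-equation fits of qHTS concentration-response.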

Experiment [3] can be described thus: Cellular Toxicity (caspase-3) Jurkat (AID 655).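 Note: cells exposed to compound for 16 h at 37 °C before reading.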 The note with it: Jurkat caspase-3 activation, luminescence; caspase-3 activation: at 92.2 µM (top of the series), DMSO = 0%, tamoxifen = 100%. In outline:
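Luminescent caspase-3/7 readout (aminoluciferin substrate cleavage) in human T-cell leukemia Jurkat cells after 16 hr compound exposure. Concentration-response normalized to DMSO and 100 uM tamoxifen; AC50 by standard Hill equation.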

Experiment [4] in a line: Cell Viability - LYMP2-001 (AID 921).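 Note: 0% = DMSO only and full inhibition = tetraoctylammonium bromide control wells; nearly all actives have a fitted effect of over 70% in size.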 The essentials:
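CellTiter-Glo luminescence (intracellular ATP) after 24 hr compound exposure at 37 C, 2500 lymphoblastoid cells/well in complete medium. AC50 fitted with standard Hill equation; tetraoctylammonium bromide positive control.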

A short description of experiment [5]: MultiTox-Fluor Cytotoxicity Assay - LYMP1-003 - Live Cells (AID 962).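 Note: 0% = DMSO only and full loss = 92 µM tetraoctylammonium bromide; cytotoxic hits lower the live-cell protease signal.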 The essentials:
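LYMP1-003 lymphoblastoid cells, 2500/well in complete medium, treated 16 h at 37 C; live-cell protease cleavage of GF-AFC read by fluorescence (Ex/Em 405/510) after 60 min reagent; AC50 from Hill fits of concentration-response.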

The nature of experiment [6]: Cell Viability - LYMP2-004 (AID 966).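 Note: plate controls were DMSO only for no effect and tetraoctylammonium bromide control for full effect; nearly all actives have a fitted effect of over 65% in size.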 In outline: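 Lymphoblastoid LYMP2-004 cells, 2500 per well, were preincubated for 5 hr and then treated with compound for 24 h at 37 C in complete medium. Viability was read as cellular ATP by CellTiter-Glo luminescence, and AC50 values were taken from Hill fits to concentration-response data.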
Experiment [7] is described as follows: Cell Viability - LYMP2-015 (AID 971).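 Note: 0% = DMSO only and full effect = 92 µM tetraoctylammonium bromide; nearly all actives have a fitted effect of over 55% in size.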 The essentials: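 LYMP2-015 human lymphoblastoid cells (2500/well) in complete medium, compound-treated 24 h at 37 C; viability read as cellular ATP by CellTiter-Glo luminescence after 30 min at room temperature. AC50 from Hill-equation fits of qHTS concentration-response data.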
A short description of experiment [8]: Cell Viability - LYMP2-019 (AID 973).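 Note: 0% = DMSO alone and full effect = 92 µM tetraoctylammonium bromide; nearly all actives have a fitted effect of over 55% in size.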 In outline: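 Human lymphoblastoid LYMP2-019 cells (2500/well) preincubated 5 h at 37 C, then treated 24 h at 37 C in complete medium. Viability by CellTiter-Glo ATP luminescence after 30 min at room temperature; AC50 from Hill fits.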
Experiment [9] in a line: Cell Viability - LYMP2-021 (AID 974).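 Note: compound exposure lasts 24 hours at 37 °C; % is set by controls: 0 for no effect and ±100 for the full control effect; nearly all actives have a fitted effect of over 55% in size.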 The essentials: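 Human lymphoblastoid LYMP2-021 cells, 2500/well in complete medium, treated 24 hours at 37 C. Intracellular ATP by CellTiter-Glo luminescence (30 min, RT); AC50 from Hill fits of concentration-response.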
The nature of experiment [10]: Cell Viability - LYMP2-025 (AID 976).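 Note: plate controls were DMSO only for no effect and tetraoctylammonium bromide control for full effect.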 In outline: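 Human lymphoblastoid LYMP2-025 cells, 2500/well, exposed 24 h at 37 C in complete medium in 1536-well qHTS. Viability as cellular ATP by CellTiter-Glo luminescence; AC50 from Hill fits of concentration-response data.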
The nature of experiment [11]: Cell Viability - LYMP2-006 (AID 978). Note: % is set by controls: 0 for no effect and ±100 for the full control effect; nearly all actives have a fitted effect of over 60% in size. The essentials: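 qHTS, 1536-well; 2500 cells/well, 5 hr 37 C; cpd 24 hr 37 C; CellTiter-Glo 30 min RT; luminescence. Tetraoctylammonium bromide pos. ctrl. AC50 via Hill eqn.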
Experiment [12] is described as follows: Cell Viability - LYMP2-007 (AID 979).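 Note: cells exposed to compound for 24 h before reading; 0% = DMSO only and the negative end = 92 µM tetraoctylammonium bromide; nearly all actives have a fitted effect of over 60% in size.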 The essentials:
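Human lymphoblastoid LYMP2-007 cells (2500/well) preincubated 5 h at 37 C, then treated 24 h at 37 C in complete medium. Viability by CellTiter-Glo ATP luminescence after 30 min at room temperature; AC50 from Hill fits.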

Experiment [13] is described as follows: Cell Viability - LYMP2-014 (AID 983).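 Note: plate controls were DMSO only for no effect and 92 µM tetraoctylammonium bromide for full effect; nearly all actives have a fitted effect of over 50% in size.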 The essentials:
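LYMP2-014 human lymphoblastoid cells, 2500/well, treated 24 h at 37 C in complete medium; viability by CellTiter-Glo ATP luminescence after 30 min at room temperature. AC50 from Hill fits of qHTS concentration-response; tetraoctylammonium bromide positive control.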

A short description of experiment [14]: Cell Viability - LYMP2-018 (AID 985).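 Note: plate controls were DMSO only for no effect and tetraoctylammonium bromide at 92 µM for full effect; nearly all actives have a fitted effect of over 50% in size.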 The essentials:
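Human lymphoblastoid LYMP2-018 cells, 2500/well, settled 5 hr at 37 C then exposed to compound 24 hr at 37 C; intracellular ATP measured by CellTiter-Glo luminescence. AC50 from Hill-equation concentration-response fits.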

Experiment [15] is described as follows: Cell Viability - LYMP2-020 (AID 986). In outline: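 Human lymphoblastoid LYMP2-020 cells (2500/well) preincubated 5 h at 37 C, then treated 24 h at 37 C. Viability measured as intracellular ATP by CellTiter-Glo luminescence after 30 min at room temperature; AC50 from Hill fits.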
Experiment [16] is described as follows: Cell Viability - LYMP2-022 (AID 987). The essentials: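 LYMP2-022 lymphoblastoid cells (2500/well, complete medium) were treated with compounds for 24 hours at 37 C; intracellular ATP was then read by CellTiter-Glo luminescence after 30 min at room temperature. AC50 values were derived from Hill-equation fits.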
The nature of experiment [17]: Cell Viability - LYMP2-026 (AID 989). Note: % is set by controls: 0 for no effect and ±100 for the full control effect; nearly all actives have a fitted effect of over 50% in size. In outline: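 Human lymphoblastoid LYMP2-026 cells, 2500/well, exposed to compound 24 h at 37 C in complete medium. Viability as intracellular ATP by CellTiter-Glo luminescence; AC50 from Hill fits of qHTS concentration-response.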
Experiment [18] can be described thus: Cell Viability - LYMP1-002 - Assay at 40 hr (AID 994).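 Note: 0% = DMSO only and full inhibition = 92 µM tetraoctylammonium bromide; nearly all actives have a fitted effect of over 60% in size.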 The essentials: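 LYMP1-002 human lymphoblastoid cells (2500/well, complete medium) were treated with compounds for 40 hr at 37 C. Intracellular ATP was measured by CellTiter-Glo luminescence, and AC50 values came from Hill-equation fits of concentration-response data; tetraoctylammonium bromide was the positive control.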

Experiment [19] can be described thus: qHTS assay for small molecule agonists of retinoid X receptor alpha signaling (AID 588544). To be noted: HEK293T RXRa-UAS-bla, beta-lactamase reporter, 18 h; 530 nm emission. A general note: qHTS replaces the single test concentration by a dilution series.
Experiment [20] is described as follows: qHTS assay for small molecule antagonists of the retinoid-related orphan receptor gamma (ROR-gamma) signaling pathway - cell viability counter screen (AID 720652; active = well fitted curve in the direction sought with a large enough effect in the repeat runs; an effect the other way counts as inactive or inconclusive;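 note: CHO reporter cells with doxycycline-induced ROR-gamma expression; compound exposure lasted 16 hr before ATP read; % is set by controls: 0 for no effect and ±100 for the full control effect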). In outline: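 CHO cells carrying TET-inducible ROR and RORE-luciferase reporter, plated 5 hr, then dosed with compound plus doxycycline. After 16 hr at 37 C, viability read as intracellular ATP by CellTiter-Glo luminescence.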

With `CC(C)CC(C)N` (stereo not drawn), the Potency entry in [1], in [2], in experiment [4], in experiment [6], in experiment [7] and in experiment [8] was “inactive” throughout. Further, the Potency entry in experiment [9], in experiment [10], in [11], in experiment [12], in experiment [13] and in experiment [14] was “inactive” each time. Besides, the Potency entry in [15], in [16], in experiment [17], in experiment [18] and in experiment [20] was “inactive” each time. The caspase-3 activation in [3] was 1.95% (inactive). The call in experiment [5] was inactive. In experiment [19], the max response is -12.2%.

Take `Cc1cnc[nH]1`: the Potency entry in experiment [1], in experiment [2], in [4], in experiment [6], in experiment [7] and in [8] was “inactive” throughout. The Potency result in experiment [9], in experiment [10], in experiment [11], in experiment [12], in [13] and in experiment [14] was “inactive” throughout. For the same compound, the Potency entry in experiment [15], in [16], in experiment [17] and in experiment [20] was “inactive” each time. Besides, the caspase-3 activation in experiment [3] was 1.79% (inactive). Besides, the compound was classed as inactive in experiment [5]. The max response in experiment [19] was determined as 2.59%.

Take `CCOC(=O)C1OC1(C)c1ccccc1` (stereo not drawn): the Potency entry in experiment [1], in experiment [2], in experiment [4], in [6], in experiment [7] and in [8] was “inactive” each time. Also, the Potency entry in experiment [9], in experiment [10], in [11], in experiment [12], in experiment [13] and in experiment [14] was “inactive” throughout. Besides, the Potency result in experiment [15], in experiment [16], in experiment [17], in experiment [18] and in [20] was “inactive” each time. Further, the caspase-3 activation in experiment [3] was -2.16% (inactive). Further, the outcome in experiment [5] was inactive. In addition, in experiment [19], the max response was -8.71%.

Take `NNC(N)=S`: the Potency result in [1], in experiment [2], in [4], in experiment [6], in experiment [7] and in experiment [8] was “inactive” in each case. The Potency result in experiment [9], in experiment [10], in [11], in [12], in experiment [13] and in experiment [14] was “inactive” throughout. Further, the Potency entry in experiment [15], in experiment [16], in experiment [17], in [18] and in experiment [20] was “inactive” throughout. Besides, in experiment [3], the caspase-3 activation is 0.589% (inactive). Further, in [5], the compound was classed as inactive.

On to `Cc1cc(Cl)ccc1O`, for which the Potency result in experiment [1], in experiment [2], in experiment [4], in experiment [6], in experiment [7] and in [8] was “inactive” each time. For the same compound, the Potency entry in experiment [9], in experiment [10], in experiment [11], in experiment [12], in experiment [13] and in experiment [14] was “inactive” throughout. The Potency entry in experiment [15], in experiment [16], in experiment [17], in experiment [18] and in experiment [20] was “inactive” in each case. For the same compound, the caspase-3 activation in [3] was 4.09% (inactive). The compound was called inactive in experiment [5]. Also, the max response in experiment [19] is -4.59%.

As for `O=S(=O)(O)F`, the Potency entry in experiment [1], in experiment [2], in [4], in [6], in [7] and in experiment [8] was “inactive” throughout. In addition, the Potency entry in experiment [9], in experiment [10], in experiment [11], in [12], in experiment [13] and in experiment [14] was “inactive” in each case. In addition, the Potency result in experiment [15], in experiment [16], in experiment [17], in experiment [18] and in [20] was “inactive” in each case. For the same compound, the caspase-3 activation in [3] was 1.63% (inactive). The compound was classed as inactive in experiment [5]. For the same compound, the max response in [19] is -13.3%.

In the case of `N#CCc1ccccc1`, the Potency result in experiment [1], in experiment [2], in [4], in [6], in experiment [7] and in experiment [8] was “inactive” throughout. Also, the Potency entry in [9], in [10], in [11], in experiment [12], in experiment [13] and in experiment [14] was “inactive” throughout. The Potency entry in experiment [15], in experiment [16], in experiment [17], in [18] and in experiment [20] was “inactive” in each case. Moreover, the caspase-3 activation in [3] was -0.89% (inactive). Further, the result in experiment [5] was inactive. Besides, the max response in experiment [19] is -3.72%.

`COc1ccccc1N`: the Potency result in experiment [1], in experiment [2], in [4], in [6], in experiment [7] and in experiment [8] was “inactive” each time. For the same compound, the Potency result in [9], in experiment [10], in experiment [11], in experiment [12], in experiment [13] and in experiment [14] was “inactive” throughout. In addition, the Potency entry in experiment [15], in experiment [16], in experiment [17], in [18] and in experiment [20] was “inactive” each time. Also, the caspase-3 activation in [3] is 5.87% (inactive). Besides, the compound was called inactive in experiment [5]. Also, the max response in experiment [19] is -8.71%.
